Measured values published in PubChem BioAssay AID1359 (The Scripps Research Institute Molecular Screening Center, 2008).
Hit rate of the full screen: of about 220,000 compounds, about 970 (0.44%) were called active. Only a selection was taken, and actives are over-represented in it overall. Unmarked numbers belong to inactive results. Rule as the data show it: active = activation above about 27%; inactive = the rest.

Molecular target: Neuropeptide Y receptor type 2 (Homo sapiens) (UniProt P49146)
Experiment: human Y2 receptor positive modulation or activation – cell-based, primary screen (AID 1359);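 also: cells stimulated with NPY near EC25 plus isoproterenol at EC100; 0% = vehicle plus submaximal agonist and 100% = vehicle plus saturating agonist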
Conditions: cells expressing NPY-Y2, potentiator/agonist read-out; at 3.6 µM; hits give high values

Neuropeptide Y receptor type 2 (Homo sapiens), sequence (P49146 whole entry, looked up): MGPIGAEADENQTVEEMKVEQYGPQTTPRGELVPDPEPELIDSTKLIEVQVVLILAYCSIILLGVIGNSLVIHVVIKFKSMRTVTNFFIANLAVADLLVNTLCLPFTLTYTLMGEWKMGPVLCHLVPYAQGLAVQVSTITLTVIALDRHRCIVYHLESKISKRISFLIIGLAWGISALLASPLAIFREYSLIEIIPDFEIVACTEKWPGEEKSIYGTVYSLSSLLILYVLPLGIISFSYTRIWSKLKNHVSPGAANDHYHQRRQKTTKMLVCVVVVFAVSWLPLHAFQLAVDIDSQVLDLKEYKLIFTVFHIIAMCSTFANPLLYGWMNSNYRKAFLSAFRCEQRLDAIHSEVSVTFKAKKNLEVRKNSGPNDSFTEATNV

SMILES	activation
Cn1c(O)c(C(=Nc2ccc(F)cc2)c2ccccc2)c(=O)n(C)c1=O	-10.2%
CCN1CC2C3CCC(C)(O3)C2C1 (stereo not given)	3.85%
CC1(C)Cc2c(C#N)c(N3CCNCC3)nc(-c3ccco3)c2CS1	54.8% (active)
CCCCCCCCCCCCn1ccc(=N)cc1	-3.31%
CN(C)P(=S)(Nc1ccccc1)C(Cl)(Cl)Cl (stereo not given)	3.95%
